A short description of assay [1]: inhibitors of TNFa-induced NFkB p65 translocation, primary screen, imaging, HUVEC, MLSMR starter and 10KST1 sets (AID 438;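 active means inhibition above 20% together with a positive visual image hit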;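 further: compound added about 3h40 before a 20 min TNFalpha stimulation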;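 on inhibition: signal is the nuclear over cytoplasmic p65 intensity ratio per well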). The following applies: HUVEC TNFa-induced p65 nuclear translocation; cell count: measured here: nuclei count (cytotoxicity indicator), at 2.08 µM; inhibition: at 2 µM, stronger effect = higher value, 0% TNFa-plus-vehicle, 100% no-TNFa wells.
Assay [2] can be described thus: reduction of polyQ htt aggregates in cells – imaging, exon1htt(103Q)mCFP cells, high-content imaging, primary screen (AID 483;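 active means visual image review flags a hit and inhibition of aggregation exceeds 20%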;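 further: compound exposure lasted 3 days before fixation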;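 on nuclei count: percent of the per-plate median nuclei count of sample wells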). Conditions: exon1htt(103Q)mCFP cell line, aggregate imaging, at 2 µM; inhibition of aggregation: stronger effect = higher value; nuclei count: measured here: cell count, toxicity.
The nature of assay [3]: endothelial E-selectin expression blockers – imaging, HUVEC, immunofluorescence, MLSMR starter and 10KST1 sets, primary screen (AID 487;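 active means visually confirmed hit in the image check and inhibition above 20%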;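 on inhibition: signal is fraction of cell area covered by stained E-selectin grains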;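 on nuclei count: 100% = median nuclei count of all wells on the same plate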). Conditions: HUVEC TNFalpha-induced E-selectin immunofluorescence imaging, at 2 µM; inhibition: stronger effect = higher value; nuclei count: measured here: cell number, toxicity.
A short description of assay [4]: Primary imaging screen for DUSP6 inhibitors that restore phospho-Erk in transfected HeLa cells, chemical complementation (AID 609;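 active means compounds giving at least 50% inhibition in the cell-based MKP-3 phosphatase rescue imaging test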;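 on inhibition: phospho-Erk level distribution per well compared with pooled transfected vehicle control wells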). Conditions: HeLa MKP-3 transfected, phospho-Erk imaging KS statistic, at 10 µM, cells stimulated with TPA for 15 min.
For assay [5], the target named is Dual specificity protein phosphatase 6 (Homo sapiens) (UniProt Q16828). Described as above. Conditions: HeLa MKP-3 transfected, phospho-Erk imaging KS statistic; at 10 µM; stronger effect = higher value; cells stimulated with TPA for 15 min.
The target of assay [6] is Voltage-gated potassium channel subunit beta-2 (Rattus norvegicus) (UniProt P62483). Put plainly: inhibitors of rat Kvbeta2 reductase activity – biochemical, NADPH fluorescence, primary screen (AID 622;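 active means fluorescence slope higher than the sample average by over 3 SD, cut at about -0.22 in these data, passing the limit was not always enough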;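 further: slope of raw intensity against log time taken from 70 to 1610 s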). Conditions: recombinant KvBeta, 4-cyanobenzaldehyde reduction, at 10 µM, stronger effect = higher value.
Assay [7] has the same target. Put plainly: enhancers of rat Kvbeta2 NADPH turnover – biochemical, NADPH fluorescence, primary screen (AID 623;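 active means NADPH fluorescence slope more negative than the mean of all samples by about 3 SD, 99.7% confidence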;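 further: fluorescence intensity change per second fitted from 20 to 320 s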). The following applies: Recombinant KvBeta, NADPH fluorescence decrease slope, 10 min; at 10 µM; stronger effect = lower value.
For assay [8], the target named is Alpha-2C adrenergic receptor (Homo sapiens) (UniProt P18825). As to the kind of experiment: compounds altering alpha2C-coupled GIRK flux – cell-based, HEK293 alpha2C/GIRK1/2, thallium flux, primary screen (AID 624;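 active means fluorescence slope after compound addition differing from the mean of all screened samples at 99.7% confidence, in either direction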;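 further: slope of fluorescence ratio to pre-addition baseline per second over 15 to 24 s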). The following applies: thallium flux BTC fluorescence, at 10 µM, actives lie on both sides.
Assay [9] can be described thus: inhibitors of larval lipid processing in zebrafish, primary screen, whole organism, PED6 fluorescence, gall bladder and intestine (AID 686;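 active means a full or partial loss of lipid-probe fluorescence in the fish gall bladder, intestine or both, judged by eye; inactive means no fluorescence loss, or compound toxic to the fish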;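 further: larvae 5 to 7 days old with five fish per well; signal comes from phospholipase A2 cleavage of quenched PED6 carried via bile; overnight exposure to compound and PED6 before scoring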). Conditions: Zebrafish larvae PED6 lipid processing, fluorescence scoring; screened at 20 µM (by protocol).
The nature of assay [10]: loss of swimming-algae plug formation – whole organism, Chlamydomonas reinhardtii, WT vs cilia-less mutant, absorbance, 96-well, primary screen (AID 463189).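 Further: 0% = wild type cc124 cells in DMSO and 100% = ciliumless bld1 mutant cells.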 Conditions: Chlamydomonas reinhardtii gravitaxis, OD600 absorbance, 2 days; at 10 µM; stronger effect = higher value.
Assay [11] is described as follows: blockers of RIG-like receptor reporter activation – cell-based, Sendai virus stimulus, luciferase, 10K MLSCN set, TLR/RLR signaling modifier project, primary screen (AID 602276;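 active means inhibition at or above 50% at 10 µM; inactive means inhibition below 50%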;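 further: firefly luciferase from ISG56 promoter only with Renilla not read in this screen; 0% = Sendai virus plus DMSO and 100% = medium plus DMSO without virus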). Conditions: HEK293 RL24 IRF3 luciferase reporter, at 10 µM, stronger effect = higher value.
Assay [12] in a line: TLR3 IRF3 reporter activation blockers – cell-based, poly I:C stimulus, luciferase, 10K MLSCN set, primary screen (AID 602277;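 active means inhibition of the reporter signal at or above 50%; inactive means inhibition below 50%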). Conditions: HEK293-TLR3 RL24 IRF3 luciferase reporter, at 10 µM, stronger effect = higher value. A general note: A reporter such as luciferase makes a cellular process visible.
The target of assay [13] is Muscarinic acetylcholine receptor M4 (Homo sapiens) (UniProt P08173). As to the kind of experiment: M4-linked GIRK flux change, two-sided – cell-based, HEK293 M4/GIRK, thallium flux, BTC-AM, M4 allosteric agonist project, primary screen (AID 625;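 active means fluorescence slope after compound addition differing from the mean of all tested samples at 99.7% confidence, mostly higher but some lower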;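 further: thallium influx through GIRK channels coupled to M4 in HEK293 cells with BTC-AM dye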). Conditions: at 10 µM, actives lie on both sides.
The mark [14] stands for this setting: measured here: cell density z-score.
Setting [15] is: measured here: nuclear c-Myc green intensity z-score.
Where [16] appears, read: measured here: nuclear pErk red intensity z-score, stronger effect = higher value.

Each structure is given as a SMILES string. Where “and” joins values, the source holds several entries; their conditions need not be identical. Equal entries are not always repeated. Calls of active or inactive are those of the source.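 How the source made its calls, unless noted: active means inhibition at or above 50% relative to wild type and mutant plate controls; inactive means inhibition below 50%.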

We go through 10 molecules from PubChem BioAssay.

A word on the inhibition: it is the change of the read-out against control, counted positive when it falls.

Sequence of Voltage-gated potassium channel subunit beta-2 (Rattus norvegicus) (P62483 whole entry, looked up): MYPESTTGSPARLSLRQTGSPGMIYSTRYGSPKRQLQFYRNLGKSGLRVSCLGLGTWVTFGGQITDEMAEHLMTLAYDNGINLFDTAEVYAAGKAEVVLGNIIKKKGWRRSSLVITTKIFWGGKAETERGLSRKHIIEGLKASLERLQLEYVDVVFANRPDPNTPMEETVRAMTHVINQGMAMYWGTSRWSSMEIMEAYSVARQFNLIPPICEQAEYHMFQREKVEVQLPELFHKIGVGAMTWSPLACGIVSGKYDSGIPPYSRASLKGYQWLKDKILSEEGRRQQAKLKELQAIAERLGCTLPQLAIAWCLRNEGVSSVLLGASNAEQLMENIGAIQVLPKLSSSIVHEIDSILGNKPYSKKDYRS
Sequence of Dual specificity protein phosphatase 6 (Homo sapiens) (Q16828 whole entry, looked up): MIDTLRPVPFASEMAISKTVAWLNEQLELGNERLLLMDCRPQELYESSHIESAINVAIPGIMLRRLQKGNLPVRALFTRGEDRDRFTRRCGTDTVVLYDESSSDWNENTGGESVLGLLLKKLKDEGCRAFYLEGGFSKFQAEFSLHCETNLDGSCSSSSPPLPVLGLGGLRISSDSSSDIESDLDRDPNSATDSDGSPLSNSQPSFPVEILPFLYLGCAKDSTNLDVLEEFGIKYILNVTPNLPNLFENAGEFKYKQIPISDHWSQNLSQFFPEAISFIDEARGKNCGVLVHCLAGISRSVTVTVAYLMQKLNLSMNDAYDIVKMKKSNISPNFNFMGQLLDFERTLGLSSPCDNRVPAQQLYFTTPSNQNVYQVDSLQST
Sequence of Alpha-2C adrenergic receptor (Homo sapiens) (P18825 whole entry, looked up): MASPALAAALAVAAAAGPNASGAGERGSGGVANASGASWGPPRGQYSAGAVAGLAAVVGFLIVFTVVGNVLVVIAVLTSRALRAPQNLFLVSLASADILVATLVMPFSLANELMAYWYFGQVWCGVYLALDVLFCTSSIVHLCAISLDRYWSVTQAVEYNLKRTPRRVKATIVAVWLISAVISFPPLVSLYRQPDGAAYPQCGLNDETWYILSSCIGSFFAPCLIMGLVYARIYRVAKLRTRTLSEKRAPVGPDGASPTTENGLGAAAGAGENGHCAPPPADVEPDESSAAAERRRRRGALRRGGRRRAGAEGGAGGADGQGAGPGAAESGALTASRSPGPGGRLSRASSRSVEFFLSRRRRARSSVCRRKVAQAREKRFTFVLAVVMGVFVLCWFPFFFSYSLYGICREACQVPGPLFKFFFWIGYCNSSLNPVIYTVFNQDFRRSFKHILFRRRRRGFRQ
Sequence of Muscarinic acetylcholine receptor M4 (Homo sapiens) (P08173 whole entry, looked up): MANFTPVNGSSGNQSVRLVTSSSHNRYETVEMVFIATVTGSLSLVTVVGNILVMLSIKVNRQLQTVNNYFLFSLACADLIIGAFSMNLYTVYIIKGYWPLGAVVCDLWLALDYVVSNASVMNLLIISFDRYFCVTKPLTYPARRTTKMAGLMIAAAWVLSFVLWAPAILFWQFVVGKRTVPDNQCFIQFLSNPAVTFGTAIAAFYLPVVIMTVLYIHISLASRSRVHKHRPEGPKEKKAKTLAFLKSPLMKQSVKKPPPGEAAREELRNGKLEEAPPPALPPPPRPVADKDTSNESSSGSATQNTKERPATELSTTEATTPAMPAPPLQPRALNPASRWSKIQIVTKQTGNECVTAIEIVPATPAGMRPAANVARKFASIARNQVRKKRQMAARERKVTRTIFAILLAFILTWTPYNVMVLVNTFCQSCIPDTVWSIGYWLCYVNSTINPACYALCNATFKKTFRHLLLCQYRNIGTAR

Regarding `Cc1nc(/N=C(\N)Nc2ccccc2)nc2ccccc12`, in assay [1], the cell count was determined as 304. Besides, the inhibition in assay [1] was 2.5% (inactive); in [3], -112% (inactive); in assay [5], -0.624% (inactive); in [10], 7.3% (inactive); in assay [11], -6.34% (inactive); in [12] it was -21.7% (inactive). Also, in [2], the inhibition of aggregation is -14% (inactive). Besides, the figures for the nuclei count in assay [2] and in assay [3] were 103% and 110%, respectively. In addition, the z-score in assay [4] (setting [14]) stood at 0.361; in assay [4] (setting [15]), 0.688; in [4] (setting [16]) it was 0.354. Besides, the fluorescence slope in [6] was -0.38 (inactive). Moreover, the NADPH fluorescence slope in [7] is 2.3e-05 (inactive). Besides, the slope in assay [8] was 0.0057 (inactive). For the same molecule, the call in [9] was inactive.

As for `O=C(Nc1ccc2c(c1)OCO2)c1cncc(Br)c1`, the cell count in [1] turned out to be 613. Also, the inhibition is -11% (inactive) in assay [1]; -29.9% (inactive) in assay [3]; 19.1% (inactive) in [5]; -3.07% (inactive) in [10]; -15.3% (inactive) in [11]; -51.1% (inactive) in assay [12]. In addition, the inhibition of aggregation in assay [2] was -11.9% (inactive). The nuclei count in [2] stood at 87.1%; in assay [3], 149%. The values for the z-score in [4] (setting [14]), in [4] (setting [15]) and in [4] (setting [16]) were 1.08, -0.36 and -1.03, respectively. For the same molecule, the fluorescence slope in assay [6] was -0.419 (inactive). Also, in assay [7], the NADPH fluorescence slope was -3.7e-05 (inactive). In addition, in assay [8], the slope is 0.00513 (inactive). Also, in assay [9], the outcome was inactive.

Take `CC1(C)Cc2c(sc3c2C2=NCCN2C=N3)CS1`: in assay [1], the cell count was determined as 632. Further, the inhibition is -2.6% (inactive) in assay [1]; -26.4% (inactive) in [3]; 11.3% (inactive) in assay [5]; -8.31% (inactive) in assay [10]; 0.61% (inactive) in assay [11]; 4.84% (inactive) in [12]. Further, the inhibition of aggregation in assay [2] is -1.3% (inactive). Moreover, the nuclei count in [2] amounted to 109%; in assay [3], 138%. The z-score in [4] (setting [14]) was 1.38; in assay [4] (setting [15]), 0.227; in assay [4] (setting [16]), -1.08. The fluorescence slope in [6] is -0.487 (inactive). Besides, the NADPH fluorescence slope in [7] was -0.000119 (inactive). Besides, in assay [8], the slope was 0.00445 (inactive). In addition, the call in assay [9] was inactive.

In the case of `CC1=C(/C=C/C(C)=C/C=C/C(C)=C/C(=O)O)C(C)(C)CCC1`, the cell count in assay [1] was 678. Moreover, the inhibition in [1] is 3.5% (inactive); in assay [3] it was -69% (inactive); in assay [5], 19% (inactive); in [10], 8.28% (inactive) and -12% (inactive); in assay [11], -11.8% (inactive); in [12], -27.2% (inactive). Further, in [2], the inhibition of aggregation is -22.6% (inactive). Also, the values for the nuclei count in assay [2] and in assay [3] were 97.6% and 121%, respectively. Besides, the z-score in assay [4] (setting [14]) was -0.898; in assay [4] (setting [15]), 1.94; in assay [4] (setting [16]), -1.68. The fluorescence slope in [6] is -0.448 (inactive). Besides, in assay [7], the NADPH fluorescence slope is -4.4e-05 (inactive). For the same molecule, the slope in assay [8] is 0.00401 (inactive). Besides, the call in [9] was inactive.

On to `O=C(O)c1cccnc1Nc1cccc(C(F)(F)F)c1`, for which, in assay [1], the cell count was 579. Also, the inhibition is -0.7% (inactive) in assay [1]; -109% (inactive) in assay [3]; 3.59% (inactive) in assay [5]; 0.869% (inactive) and -7.21% (inactive) in assay [10]; 17.3% (inactive) in assay [11]; 24.1% (inactive) in [12]. For the same molecule, the inhibition of aggregation in [2] was 7.2% (inactive). In addition, the nuclei count in assay [2] was 55.6%; in assay [3] it was 125%. The z-score in [4] (setting [14]) is -1.55; in assay [4] (setting [15]), -0.913; in assay [4] (setting [16]) it was 0.921. In addition, in [6], the fluorescence slope was -0.507 (inactive). In addition, in assay [7], the NADPH fluorescence slope was -5.7e-05 (inactive). Further, the slope in assay [8] was 0.00519 (inactive). For the same molecule, in assay [9], the call was inactive.

Regarding `CCOC(=O)CNC(=O)Nc1ccccc1C(=O)OC`, in assay [1], the cell count came to 676. For the same molecule, the inhibition was -2.9% (inactive) in assay [1]; 15.4% (inactive) in assay [3]; -7.67% (inactive) in assay [5]; -5.32% (inactive) in [10]; 10.2% (inactive) in [11]; 18.3% (inactive) in assay [12]. For the same molecule, the inhibition of aggregation in assay [2] was -5.8% (inactive). In addition, the nuclei count was determined as 83.8% in assay [2] and 119% in assay [3]. Also, the z-score in assay [4] (setting [14]) was 0.104; in assay [4] (setting [15]) it was 0.241; in [4] (setting [16]), -0.382. Further, the figures for the fluorescence slope in assay [6] and in [13] were -0.507 (inactive) and 0.00626 (inactive), respectively. In assay [7], the NADPH fluorescence slope was -0.000189 (active). Also, in assay [9], the molecule was called inactive.

Consider `Cc1ccc(/C=N/n2nnnc2N)o1`, for which the cell count in assay [1] turned out to be 674. Moreover, the inhibition in assay [1] was -1.3% (inactive); in assay [3] it was -8.1% (inactive); in assay [5], 1.04% (inactive); in [10] it was 5.51% (inactive); in assay [11] it was -2.49% (inactive); in assay [12], 3.55% (inactive). Further, the inhibition of aggregation in assay [2] is 3.9% (inactive). Besides, the nuclei count came out at 132% in assay [2] and 133% in assay [3]. In addition, the z-score in assay [4] (setting [14]) was 0.152; in assay [4] (setting [15]), -0.504; in [4] (setting [16]), 0.0866. For the same molecule, the fluorescence slope in assay [6] was -0.487 (inactive); in assay [13], 0.00641 (inactive). In addition, in [7], the NADPH fluorescence slope was -2.1e-05 (inactive). In assay [9], the call was inactive.

`COc1cc(NC(=O)NC(C)(C(F)(F)F)C(F)(F)F)cc(OC)c1OC`: in [1], the cell count was determined as 664. The inhibition in assay [1] is -5.8% (inactive); in assay [3] it was -50% (inactive); in assay [5], -1.98% (inactive); in assay [10], 14.3% (inactive); in assay [11], 10.8% (inactive); in [12], 13.7% (inactive). Besides, in assay [2], the inhibition of aggregation is -0.5% (inactive). The nuclei count was determined as 83% in [2] and 140% in assay [3]. Moreover, the z-score in assay [4] (setting [14]) is 0.222; in assay [4] (setting [15]) it was -0.586; in assay [4] (setting [16]), 1.46. Besides, the fluorescence slope is -0.48 (inactive) in assay [6] and 0.00489 (inactive) in assay [13]. For the same molecule, the NADPH fluorescence slope in assay [7] was -6.8e-05 (inactive). The outcome in assay [9] was inactive.

For `CC1(C)CNC(=O)c2sc(N3CCOCC3)nc2C1`, the cell count in assay [1] was determined as 330. In addition, the inhibition in assay [1] was -0.5% (inactive); in assay [3], -112% (inactive); in assay [5] it was -0.159% (inactive); in [10], 0.902% (inactive); in assay [11], 17.2% (inactive); in assay [12], 15.4% (inactive). The inhibition of aggregation in [2] is -17.3% (inactive). Besides, the nuclei count in assay [2] was determined as 76.6%; in assay [3], 119%. Further, the values for the z-score in assay [4] (setting [14]), in assay [4] (setting [15]) and in assay [4] (setting [16]) were -0.682, 0.266 and 1.71, respectively. For the same molecule, the fluorescence slope in assay [6] was -0.39 (inactive); in assay [13] it was 0.00631 (inactive). Besides, the NADPH fluorescence slope in assay [7] was -4.4e-05 (inactive). The molecule was called inactive in [9].

In the case of `O=C(NC1CCS(=O)(=O)C1)c1c(NC(=O)C2COc3ccccc3O2)sc2c1CCCC2` (stereo not given), the cell count in assay [1] was 657. In addition, the inhibition is -7% (inactive) in assay [1]; -35.3% (inactive) in [3]; 5.42% (inactive) in assay [5]; 30.5% (inactive) in [10]; 17.1% (inactive) in [11]; 14.6% (inactive) in assay [12]. In assay [2], the inhibition of aggregation was 3% (inactive). The nuclei count is 97.6% in assay [2] and 143% in assay [3]. Also, the z-score is 0.65 in [4] (setting [14]), -1.93 in assay [4] (setting [15]) and 0.35 in assay [4] (setting [16]). Moreover, the fluorescence slope in assay [6] was -0.42 (inactive); in [13], 0.00528 (inactive). In addition, in [7], the NADPH fluorescence slope is -4.5e-05 (inactive). For the same molecule, in [9], the molecule was called inactive.
